Measured values published in PubChem BioAssay (Tox21).
Unmarked numbers belong to inactive results. Results filed as inconclusive are left out. A call without a number means that no potency is given here. Calls of active or inactive are those of the source. Calls follow the shape of the dose curve; as a rule, active = well fitted curve in the direction sought with a large enough effect in the repeat runs; inconclusive = weak or mixed curves; inactive = no such curve, though single readings can be large; an effect the other way counts as inactive or inconclusive.

Key:
[1] = Human pregnane X receptor (PXR) small molecule agonists, qHTS cell viability counter screen (AID 1346977); also: nearly all actives have a fitted effect of over 50% in size; also: potency is read from the fitted curve at half-maximal effect
Summary of the method: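 PXR-Luc HepG2, 2,000 cells/well, 5% charcoal-stripped FBS; 5hr settle; cpd 24hr, 37C/5% CO2; CellTiter-Fluor at 23hr, read 1hr later (fluorescence).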

[2] = Caspase-3/7 induction in HepG2 cells by small molecules, qHTS assay (AID 1346978); also: nearly all actives have a fitted effect of over 15% in size
Summary of the method: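 Caspase-3/7 induction was measured by Caspase-Glo 3/7 luminescence (30 min, room temperature) after a 17 hr compound exposure of wild-type HepG2 cells seeded at 2,000 per well and pre-incubated 5 hr.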

[3] = Caspase-3/7 induction in CHO-K1 cells by small molecules, qHTS cell viability counter screen (AID 1346979); also: nearly all actives have a fitted effect of over 35% in size
Summary of the method: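 Cells (CHO-K1, wild type) are plated at 1,500 per well and incubated 5hr. Test compounds in DMSO are then pinned in, followed by 16hr at 37C and 5% CO2. Viability is read by CellTiter-Fluor fluorescence after 1hr.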

[4] = molecular target: Nuclear receptor subfamily 1 group I member 2 (Homo sapiens) (UniProt O75469); test: Human pregnane X receptor (PXR) small molecule agonists, qHTS assay (AID 1346982); also: nearly all actives have a fitted effect of over 35% in size; also: potency is read from the fitted curve at half-maximal effect
Sequence of Nuclear receptor subfamily 1 group I member 2 (Homo sapiens) (O75469 whole entry, looked up): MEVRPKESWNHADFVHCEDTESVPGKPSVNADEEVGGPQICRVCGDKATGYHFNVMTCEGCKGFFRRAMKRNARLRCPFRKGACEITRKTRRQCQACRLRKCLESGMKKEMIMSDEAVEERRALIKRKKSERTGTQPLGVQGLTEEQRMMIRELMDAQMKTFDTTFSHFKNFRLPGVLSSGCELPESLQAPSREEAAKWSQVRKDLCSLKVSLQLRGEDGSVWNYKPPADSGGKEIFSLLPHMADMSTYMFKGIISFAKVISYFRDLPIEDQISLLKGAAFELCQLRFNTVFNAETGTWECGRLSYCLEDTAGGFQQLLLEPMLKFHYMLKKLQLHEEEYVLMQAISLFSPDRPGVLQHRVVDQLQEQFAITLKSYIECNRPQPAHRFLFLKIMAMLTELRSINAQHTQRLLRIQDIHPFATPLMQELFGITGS
Summary of the method: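 Agonist mode qHTS: PXR-Luc HepG2 cells plated 5 hr before DMSO-dissolved compounds were pinned in, cultured 24 hr at 37 C, 5% CO2; ONE-Glo luminescence readout.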

[5] = molecular target: Cytochrome P450 2D6 (Homo sapiens) (UniProt P10635); test: Cytochrome P450 Family 2 Subfamily D Member 6 (CYP2D6) small molecule antagonists: luciferase reporter qHTS assay (AID 1671196); also: nearly all actives have a fitted effect of over 50% in size; also: potency is read from the fitted curve at half-maximal effect
Sequence of Cytochrome P450 2D6 (Homo sapiens) (P10635 whole entry, looked up): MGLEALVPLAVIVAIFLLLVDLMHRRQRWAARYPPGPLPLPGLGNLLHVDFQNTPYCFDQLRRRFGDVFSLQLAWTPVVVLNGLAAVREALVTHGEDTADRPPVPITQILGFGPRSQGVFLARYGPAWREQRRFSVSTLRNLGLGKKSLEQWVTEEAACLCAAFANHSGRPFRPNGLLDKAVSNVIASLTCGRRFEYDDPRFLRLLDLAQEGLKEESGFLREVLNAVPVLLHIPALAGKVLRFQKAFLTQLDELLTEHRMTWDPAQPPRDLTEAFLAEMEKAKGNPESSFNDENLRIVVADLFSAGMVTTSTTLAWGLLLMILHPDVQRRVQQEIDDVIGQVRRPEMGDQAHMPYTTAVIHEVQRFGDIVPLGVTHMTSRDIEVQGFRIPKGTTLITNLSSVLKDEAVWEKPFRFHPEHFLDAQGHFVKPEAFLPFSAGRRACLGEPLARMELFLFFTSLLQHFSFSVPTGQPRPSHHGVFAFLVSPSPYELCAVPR
Summary of the method: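 P450-Glo format: CYP2D6 converts a proluciferin substrate to luciferin in an NADPH-driven reaction lasting 1 h at room temperature. Light output, proportional to CYP2D6 activity, reflects interference by test chemicals.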

[6] = Caspase-3/7 induction in HepG2 cells by small molecules, qHTS cell viability counter screen (AID 1346981); also: series mostly up to about 92 µM; nearly all actives have a fitted effect of over 30% in size
Summary of the method: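 Steps: seed 2,000 HepG2 cells per well; incubate 5 hr at 37 C; pin-add compounds in DMSO; incubate 16 hr; add CellTiter-Fluor; after 1 hr at 37 C and 5% CO2, read fluorescence.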

[7] = molecular target: Nuclear receptor subfamily 1 group I member 2 (Rattus norvegicus) (UniProt Q9R1A7); test: Rat pregnane X receptor (rPXR) activation by small molecules, qHTS assay (AID 1346983); settings: rPXR luciferase reporter cells, One-Glo luminescence, 24 h; max activation: stronger effect = higher value; also: nearly all actives have a fitted effect of over 20% in size
Sequence of Nuclear receptor subfamily 1 group I member 2 (Rattus norvegicus) (Q9R1A7 whole entry, looked up): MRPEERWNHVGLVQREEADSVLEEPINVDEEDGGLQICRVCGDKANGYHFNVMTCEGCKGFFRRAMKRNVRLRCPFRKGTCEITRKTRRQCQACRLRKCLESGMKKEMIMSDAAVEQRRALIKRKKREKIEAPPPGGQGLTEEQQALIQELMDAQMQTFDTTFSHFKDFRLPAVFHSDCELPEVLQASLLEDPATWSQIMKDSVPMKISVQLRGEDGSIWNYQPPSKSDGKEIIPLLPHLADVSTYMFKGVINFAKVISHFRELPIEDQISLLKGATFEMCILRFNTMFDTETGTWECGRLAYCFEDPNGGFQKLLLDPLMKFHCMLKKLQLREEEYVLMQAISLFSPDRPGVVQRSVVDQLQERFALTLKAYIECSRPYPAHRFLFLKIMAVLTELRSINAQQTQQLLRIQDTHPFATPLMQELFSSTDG
Summary of the method: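 Luminescent readout (One-Glo luciferase, 30 min room temperature) followed 24 hr compound treatment at 37 C of rPXR cells plated 2,000 per well and preincubated 5hr; qHTS format with compounds delivered in DMSO.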

[8] = molecular target: Nuclear receptor subfamily 1 group I member 2 (Homo sapiens) (UniProt O75469); test: CYP3A4 induction through human pregnane X receptor (PXR) by small molecules, qHTS assay (AID 1346984); also: nearly all actives have a fitted effect of over 40% in size; also: potency is read from the fitted curve at half-maximal effect
Summary of the method: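 Steps: seed DPX-2 cells, 5 hr at 37C; pin-transfer compounds; 24 hr at 37C; add Luciferin-IPA (3uM final), 3 hr at 37C; add One-Glo, 30 min RT; read luminescence.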

[9] = molecular target: Nuclear receptor subfamily 1 group I member 2 (Homo sapiens) (UniProt O75469); test: Human pregnane X receptor (PXR) activation by small molecules, qHTS assay (AID 1346985); also: nearly all actives have a fitted effect of over 40% in size
Summary of the method: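 DPX-2 cells (HepG2 co-transfected with a PXR response element and a CYP3A4-promoter luciferase construct) were seeded at 2,000 per well, rested 5 hr at 37C, then exposed to DMSO-dissolved compounds for 24 hr. Activation was read as luciferase luminescence.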

[10] = Caspase-3/7 induction in CHO-K1 cells by small molecules, qHTS assay (AID 1346980); also: nearly all actives have a fitted effect of over 15% in size; also: potency is read from the fitted curve at half-maximal effect
Summary of the method: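 Luminescent Caspase-Glo 3/7 read (30min, room temperature) quantified apoptosis induction. Cells were wild-type CHO-K1, treated with compound for 17hr at 37 C and 5% CO2.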

Compound	Potency [1]	outcome [2]	Potency [3]	Potency [4]	Potency [5]	Potency [6]	max activation [7] [%]	Potency [8]	Potency [9]	Potency [10]
CC(C)(Oc1ccc(Cl)cc1)C(=O)OCCCOC(=O)C(C)(C)Oc1ccc(Cl)cc1	inactive	inactive	inactive	inactive	inactive					
Cn1c(=O)c2c(ncn2CC(O)CO)n(C)c1=O (stereo not given)	inactive	inactive	inactive		inactive	inactive	-1.09	inactive	inactive	
CC[C@H](C)[C@@H](C(=O)O)n1sc2ccccc2c1=O	inactive	inactive		inactive	inactive	inactive				inactive
CCCCCCCC/C=C\CCCCCCCC(N)=O	inactive	inactive	inactive	15.3 µM (active)	50.2 µM (active)	inactive				
Cl/C(=C\n1cncn1)c1ccc(Cl)cc1Cl	inactive	inactive	inactive		15.5 µM (active)	inactive	-0.206	22.4 µM (active)	inactive	
CCOC(=S)SSC(=S)OCC	inactive	inactive		inactive		inactive	-2.15	inactive	inactive	inactive
O=C(Cl)c1ccc([N+](=O)[O-])cc1	inactive	inactive	inactive	5.35 µM (active)						
O=C1CCCCCO1	inactive	inactive		inactive		inactive				inactive
C=C(C)C(=O)OCCOc1ccccc1	inactive	inactive	inactive		inactive	inactive				
O=C(O)[C@@H]1[C@H]2C[C@H]3c4[nH]c5ccccc5c4CCN3C[C@@H]2CC[C@@H]1O	inactive	inactive		inactive	1.55 µM (active)	inactive	-0.311	inactive	inactive	inactive
Cc1cccc(Oc2ccccc2)c1	inactive	inactive		inactive	34.7 µM (active)					inactive
CCCCCc1ccc(N)cc1	inactive	inactive			31.7 µM (active)	inactive				inactive
COc1ccc([C@@H]2Sc3ccccc3N(CCN(C)C)C(=O)[C@@H]2OC(C)=O)cc1	inactive	inactive				inactive	-0.277			inactive
OCC1CC2CC1C1CCC(CO)C21 (stereo not given)	inactive	inactive		inactive	inactive	inactive				inactive
CCCC(C)C	inactive	inactive			inactive	inactive				inactive
O=C(O)Cn1c(C(=O)Nc2nc(-c3ccccc3Cl)cs2)cc2ccccc21	inactive	inactive			inactive	inactive	-0.843	inactive	inactive	inactive
O=C1Nc2cc(Cl)ccc2Oc2ccccc21	inactive	inactive		inactive	inactive					inactive
Oc1ccc(Sc2ccc(O)cc2)cc1	inactive	inactive		51 µM (active)	33.3 µM (active)	inactive				inactive
COc1ccccc1OC(=O)Oc1ccccc1OC	inactive	inactive		inactive		inactive	-1.11	inactive	inactive	
CCOC(=O)C1=NN(c2ccccc2)C(=O)C1	inactive	inactive			inactive	inactive				
Cc1ccc(O)c([C@H](CCN(C(C)C)C(C)C)c2ccccc2)c1	11.9 µM (active)	inactive			3.09 µM (active)		2.91			inactive
CCCCCCCCCC(=O)OCC	inactive	inactive		inactive	inactive	inactive				inactive
Oc1ccc(O)c2c(O)cccc12	inactive	inactive			inactive					inactive
N#CCCNCCC#N	inactive	inactive		inactive	inactive	inactive				
CN(c1nccc(=O)[nH]1)C1CCN(c2nc3ccccc3n2Cc2ccc(F)cc2)CC1	inactive	inactive			12.3 µM (active)	inactive	-3.1	inactive	inactive	inactive
Cc1ncsc1CCO	inactive	inactive		inactive	inactive	inactive				inactive
NC1CCN(c2nc3c(cc2F)c(=O)c(C(=O)O)cn3-c2ccc(F)cc2F)C1 (stereo not given)	inactive	inactive			inactive	inactive	-4.88			inactive
C=CC(=O)OCC(C)OCC(C)OCC(C)OC(=O)C=C (stereo not given)	inactive	inactive		inactive	inactive					24.3 µM (active)
